For orientation: AC50 means the midpoint of the concentration-response curve, whichever way the signal moves.

About 5,100 (32%) of roughly 16,000 compounds were called active. Not shown: some 25% with an inconclusive outcome. Some of the results follow. Values without a mark were called inactive. The call rests on the fitted dose curve; in most records, active means well fitted curve in the direction sought with a large enough effect; inconclusive means small, poorly fitted or top-dose-only effect, or effect the other way; inactive means no such curve, though single readings can be large or run the other way.

The results in this text go back to PubChem BioAssay AID1851 (National Center for Advancing Translational Sciences (NCATS), 2009).
On the % scale 0 is the no-effect control and ±100 the full control effect.

The assay deals with Cytochrome P450 3A4 (Homo sapiens) (UniProt P08684). In words: Cytochrome panel assay with activity outcomes. Particulars: recombinant CYP, pro-luciferin dealkylation, luminescence, p450-cyp3a4; series mostly up to 57.1 µM; activity, negative = inhibition: at the top concentration.
Chain of Cytochrome P450 3A4 (Homo sapiens) (P08684 whole entry, looked up): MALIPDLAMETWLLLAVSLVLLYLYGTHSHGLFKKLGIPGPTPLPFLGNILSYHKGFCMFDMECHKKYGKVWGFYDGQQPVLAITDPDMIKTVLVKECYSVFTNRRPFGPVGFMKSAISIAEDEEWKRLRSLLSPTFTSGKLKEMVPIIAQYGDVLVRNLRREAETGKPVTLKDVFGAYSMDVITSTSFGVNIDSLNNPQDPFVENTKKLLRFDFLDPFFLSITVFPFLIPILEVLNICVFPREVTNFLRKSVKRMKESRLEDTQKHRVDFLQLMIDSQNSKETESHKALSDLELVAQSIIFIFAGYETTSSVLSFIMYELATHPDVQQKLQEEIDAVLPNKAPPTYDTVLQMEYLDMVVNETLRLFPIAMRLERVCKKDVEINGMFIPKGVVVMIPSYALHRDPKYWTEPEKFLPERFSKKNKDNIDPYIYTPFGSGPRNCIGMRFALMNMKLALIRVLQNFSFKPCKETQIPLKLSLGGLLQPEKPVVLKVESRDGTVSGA
On to `COc1ccc(-n2nnnc2SCC(=O)Nc2ccccc2)cc1`, for which the AC50 is 14.1 µM (active).

Consider `O=C(c1cc(Br)ccc1O)c1cc(Br)ccc1O`, for which the activity, negative = inhibition is -18.8% [at 11.4 µM].

For the compound `CCOc1ccc(C2=[N+]([O-])C(C)(C)N(O)C2(C)C)cc1`, the “activity, negative = inhibition” value was -12.4%.

As for `CN1/C(=C\C(=O)COC(=O)Cn2nnc(-c3ccccc3)n2)C(C)(C)c2ccccc21`, the AC50 was 14.1 µM (active).

For `CC(=O)NCCNc1cc(-c2ccccc2CN(C)C)ncn1`, the “activity, negative = inhibition” value was -7.94%.

On to `COc1ccc(-n2c(=O)c(-c3ccc(F)cc3)nc3cncnc32)cc1`, for which the “activity, negative = inhibition” value was -30.6%.

Regarding `COc1ccc2c(c1)CCc1sc(NC(=O)c3ccc(C)cc3)nc1-2`, the AC50 is 10 µM (active).

Take `Cn1c(CN2CCCCC2)nc2cc(NC(=O)c3ccc(Cl)cc3)ccc21`: the AC50 was 15.8 µM (active).

Regarding `COc1ccc(Cn2nnnc2C(c2ccccc2Cl)N2CCC(C(N)=O)CC2)cc1` (stereo unspecified), the AC50 was 12.6 µM (active).

With `O=C(NCCO)c1cc2c(s1)CCC2`, the “activity, negative = inhibition” value is -2.01%.

As for `Cc1cnc(CNc2ncnc3ccc(-c4ccccc4C(F)(F)F)cc23)cn1`, the half-maximal activity concentration (AC50) was 2 µM (active).

Turning to `C[C@@H](N)[C@@H](C)Cc1ccccc1`, the activity, negative = inhibition was -8.05% [at 11.4 µM].

Regarding `Cc1ccc(-n2c(SCC(=O)NCc3ccco3)nc3sc4c(c3c2=O)CC(C)(C)SC4)cc1`, the AC50 was 2 µM (active).

With `COC(=O)c1c(-c2ccc3ccccc3c2)csc1NC(=O)Cc1ccc(OC)c(OC)c1`, the concentration at half-maximal activity (AC50) was 1.78 µM (active).

For the compound `COc1ccc2nccc(SCC(=O)O)c2c1`, the activity, negative = inhibition was -8.31% [at 11.4 µM].

As to `COC(=O)COc1ccc2c(-c3cccc([N+](=O)[O-])c3)cc(=O)oc2c1`, the “activity, negative = inhibition” value is -28.1%.

Turning to `CCOc1c2ccc(C(=O)NCCCCc3ccccc3)cc2nn1C`, the “activity, negative = inhibition” value is -28.7%.

With `COc1ccc(N2CCN(Cc3nc4c(c(=O)n(C)c(=O)n4C)n3CC(C)=O)CC2)cc1`, the “activity, negative = inhibition” value was -22.5%.

Consider `O=C(NCc1ccccc1)C(c1ccncc1)N(C(=O)c1csnn1)C1CC1` (stereo unspecified), for which the concentration at half-maximal activity (AC50) is 2.82 µM (active).

With `O=C(CSc1nc2ccccc2s1)Nc1nccs1`, the AC50 was 10 µM (active).

As for `Cc1cc(NS(=O)(=O)c2ccc(NC(=O)CN3C(=O)c4ccccc4C3=O)cc2)nc(C)n1`, the “activity, negative = inhibition” value is -13.1%.

For `COc1ccc(NC(=O)N2CCC3(CC2)CCN(C(=O)c2cnccn2)CC3)cc1`, the “activity, negative = inhibition” value was 1.33%.

As to `COc1ccc(-n2c(=O)c(-c3cn(C)c4ccccc34)nc3cncnc32)cc1`, the AC50 is 20 µM (active).

Turning to `COC(=O)[C@@]1(Cc2ccccc2)[C@H]2c3cc(C(=O)N4CCCC4)n(Cc4c(CO)[nH]cc(C)c4=O)c3C[C@H]2CN1C(=O)c1ccccc1`, the AC50 was 2.51 µM (active).

In the case of `O=C1/C(=C\c2ccccn2)SC(=S)N1Nc1ncc(C(F)(F)F)cc1Cl`, the AC50 was 3.16 µM (active).

On to `Cc1ccccc1-c1cc(NCc2ccccc2)ncn1`, for which the “activity, negative = inhibition” value was 5.2%.

Regarding `O=C(Cn1c(C(F)(F)F)nc2ccccc21)c1ccccc1`, the “activity, negative = inhibition” value is -8.98%.

With `COCCNC(=O)CSc1nc2ccc(N3CCOCC3)cc2c(=O)n1Cc1ccc(OC)cc1`, the AC50 was 5.01 µM (active).

As to `N#Cc1cccc(-c2nccc(NCc3cccnc3)n2)c1`, the AC50 was 0.794 µM (active).

As to `COn1c(SC(C)C)nc2ccccc2c1=O`, the activity, negative = inhibition was 5.93% [at 11.4 µM].

With `COc1ccc(CCn2c(=N)c(C(=O)NCc3ccco3)cc3c(=O)n4ccccc4nc32)cc1`, the concentration at half-maximal activity (AC50) was 14.1 µM (active).

As to `CCOC(=O)c1cn(-c2nc(-c3ccc(Cl)cc3)cs2)c2c(F)c(N3CC(C)OC(C)C3)c(F)cc2c1=O` (stereo unspecified), the “activity, negative = inhibition” value was -1.76%.

Regarding `CCCc1ccc(C2C3=C(CC(C)(C)CC3=O)NC3=C2C(=O)c2ccccc23)cc1` (stereo unspecified), the half-maximal activity concentration (AC50) was 2.82 µM (active).

`NC(N)=NC(N)=Nc1ccc(S(=O)(=O)O)cc1`: the “activity, negative = inhibition” value is -0.586% [at 11.4 µM].

Take `CCN(C1CCCCC1)S(=O)(=O)c1ccc(S(=O)(=O)NCc2ccncc2)cc1`: the AC50 was 7.08 µM (active).

Consider `CC(C)C1NC(=S)N(Cc2ccccc2)C1=O` (stereo unspecified), for which the AC50 was 14.1 µM (active).

For `COc1ccc(-n2c(=O)[nH]cc(C(=O)Nc3ccc4c(c3)OCCO4)c2=O)cc1`, the AC50 is 14.1 µM (active).

Consider `CC(=O)Nc1ccc(NC(=O)CSc2nnc(-c3ccccc3)n2Cc2ccc3c(c2)OCO3)cc1`, for which the AC50 is 3.55 µM (active).

On to `Cn1c(=O)n(-c2cccc(Cl)c2)c(=O)c2c3c(sc21)COC(C)(C)C3`, for which the activity, negative = inhibition is -4.67% [at 2.29 µM].

Take `CC(=O)N1CCC2(CCCN(Cc3ccccc3)C2)CC1`: the “activity, negative = inhibition” value was -11.8%.

As to `Cc1nn(C)cc1CNC(=O)CCC(=O)O`, the “activity, negative = inhibition” value is 2.19%.

`Nc1nc(N)c(CCCCc2ccccc2)c(N)n1`: the activity, negative = inhibition was 5.2% [at 11.4 µM].

As to `O=C(CS(=O)c1cccc(Cl)c1)Nc1ccccc1Cl` (stereo unspecified), the AC50 was 14.1 µM (active).

Consider `CN(C)c1ccc(-c2cncnc2Nc2ccccc2)cc1`, for which the AC50 is 0.631 µM (active).

For the compound `O=c1[nH][nH]c(C(F)(F)F)c1C=Nc1ccccc1`, the “activity, negative = inhibition” value was -5.01%.

In the case of `Cc1cc(C)cc(NC(=O)N2CCCC2C(=O)Nc2ccc(-n3cnnn3)c(C)c2)c1` (stereo unspecified), the half-maximal activity concentration (AC50) is 5.01 µM (active).

For the compound `CN1CCN(c2cc(-c3ccccc3C(F)(F)F)ncn2)CC1`, the “activity, negative = inhibition” value is 11.3%.

In the case of `Cn1cc(-c2nc3cncnc3n(-c3ccccc3)c2=O)c2ccccc21`, the AC50 was 10 µM (active).

For the compound `Cn1c(SCC(=O)Nc2ccccc2)nc(O)cc1=O`, the AC50 was 3.55 µM (active).

Consider `CS(=O)(=O)c1ccc(/C=N\NC(N)=S)cc1`, for which the “activity, negative = inhibition” value is -4.4% [at 11.4 µM].

Take `COC(=O)c1ccccc1OCC(=O)N1CCN(c2ccc(OC)cc2)CC1`: the activity, negative = inhibition was -29.6% [at 11.4 µM].

With `CCOC(=O)CN(C(=O)CCC(=O)Nc1cc(C)on1)C(C(=O)NC1CCCC1)c1cccnc1` (stereo unspecified), the activity, negative = inhibition is -13% [at 2.29 µM].

For the compound `NCCNc1ncnc2ccc(Cl)cc12`, the activity, negative = inhibition is -27.5% [at 11.4 µM].

`CNC(=O)[C@@H]1O[C@@H](n2cnc3c(N)ncnc32)[C@@H](O)[C@H]1O`: the “activity, negative = inhibition” value was 1.94%.

As to `Cc1cc(C)n(CC(=O)N/N=C/c2ccco2)n1`, the “activity, negative = inhibition” value is 8.54%.

With `Cc1cccc(CNc2nc(-c3cccc(NS(C)(=O)=O)c3)nc3ccccc23)c1`, the concentration at half-maximal activity (AC50) is 5.01 µM (active).

For the compound `CO[C@H]1COC(=O)C/C=C\[C@H](C)[C@@H](OC)COC(=O)[C@H](Cc2ccccc2)NC(=O)C/C=C\[C@@H]1C`, the AC50 was 3.16 µM (active).

Regarding `C/C(=N\NC(N)=S)c1ccc[nH]1`, the activity, negative = inhibition was -6.66% [at 11.4 µM].

For the compound `CCCC(O)(CCC)C(=O)NN1CCCCC1`, the “activity, negative = inhibition” value was -18.6%.

`N#Cc1c(-c2ccccc2)nc2n(c1=O)CCS2`: the “activity, negative = inhibition” value is -1.65%.

As to `COc1ccc(N(C)C(=O)c2ccc3nc(-c4ccccc4)c(-c4ccccc4)nc3c2)cc1`, the AC50 was 7.94 µM (active).
